Each molecule was assayed against Luciferin 4-monooxygenase (Photinus pyralis) (UniProt P08659) (assay: firefly luciferase enzyme inhibitors, primary screen, biochemical, luminescence, purified enzyme, 2006 set (AID 1141;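 note: cell-free assay with purified firefly luciferase at 100 ng per well in PBS; test concentration not given here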)). Conditions: SteadyGlo luminescence, 30 min, higher = more signal, called active from +8 up or from −8 down.
Luciferin 4-monooxygenase (Photinus pyralis), sequence (P08659 whole entry, looked up): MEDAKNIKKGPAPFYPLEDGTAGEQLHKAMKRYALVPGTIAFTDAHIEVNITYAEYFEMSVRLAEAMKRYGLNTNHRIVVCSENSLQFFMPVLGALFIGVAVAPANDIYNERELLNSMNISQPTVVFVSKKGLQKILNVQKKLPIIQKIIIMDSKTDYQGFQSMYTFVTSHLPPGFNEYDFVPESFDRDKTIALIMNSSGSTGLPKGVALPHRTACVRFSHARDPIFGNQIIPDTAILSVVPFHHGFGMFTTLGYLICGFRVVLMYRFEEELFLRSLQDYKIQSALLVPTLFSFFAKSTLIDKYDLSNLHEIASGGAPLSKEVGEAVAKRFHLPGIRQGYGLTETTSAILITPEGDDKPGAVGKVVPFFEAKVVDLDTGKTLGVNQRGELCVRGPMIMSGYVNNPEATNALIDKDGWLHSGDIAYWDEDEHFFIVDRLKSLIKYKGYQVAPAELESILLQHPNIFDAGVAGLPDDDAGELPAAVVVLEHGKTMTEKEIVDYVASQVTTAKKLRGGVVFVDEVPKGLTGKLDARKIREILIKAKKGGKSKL

z-score, inactive:
CCOC(=O)C[C@H]1[C@H](OC(=O)Cc2ccc3c(c2)OCO3)[C@@H](NC(=O)Cc2ccc(OC)cc2)c2cc(OCCCO)ccc2N1C(=O)Cc1ccc(OC)cc1 -0.127, COC(=O)[C@@]1(Cc2ccccc2)[C@H]2c3cc(C(=O)N4CCCC4)n(Cc4ccc(OC)c(OC)c4)c3C[C@H]2CN1C(=O)c1ccccc1 2.75, [N-]=[N+]=Nc1ccccc1C[C@]1(C(=O)N2CCOCC2)N=C(c2ccc(OCCCO)cc2)O[C@H]1c1ccccc1N=[N+]=[N-] -4.36, CC(C)(C)N1CC=CC23O[C@@H]4/C=C\CCCOC(=O)C4[C@H]2C(=O)N(CCCO)[C@@H]3C1=O (stereo partly drawn) 0.552, COc1ccc(CCNC(=O)[C@@H]2c3ccccc3C(=O)N(Cc3ccccc3OC)[C@H]2c2ccc(CO)cc2)cc1 0.256, NC(=O)NCC#Cc1ccc2c(c1)[C@]1(C(=O)N2)[C@H](c2ccc(OCCO)cc2)N2[C@H](c3ccccc3)[C@H](c3ccccc3)OC(=O)[C@H]2[C@@H]1C(=O)O -1.6, COc1ccc(C(=O)Nc2ccc3c(c2)[C@@]2(O[C@H](CCO)[C@@H]([Si](C)(C)c4ccc(OC)cc4)[C@@H]2C)C(=O)N3Cc2ccccc2)cc1 -0.585, COC(=O)C1=CC(CCCO)=CC(c2cccs2)N(Cc2cc3c(cc2Br)OCO3)C=C1C(=O)OC (stereo not drawn) -1.39, O=C1O[C@H](c2ccccc2)[C@H](c2ccccc2)N2[C@H]1[C@@H](C(=O)O)[C@]1(C(=O)Nc3ccc(C#CCCO)cc31)[C@H]2c1ccc(OCCO)cc1 -3.11, CCOC(=O)C[C@H]1[C@H](OC(=O)Cc2ccc3c(c2)OCO3)[C@@H](NC(=O)c2ccc3ccccc3n2)c2cc(OCCCO)ccc2N1C(=O)Cc1ccc(OC)cc1 -0.628, O=C(NC1CC1)[C@@H]1c2ccccc2C(=O)N(Cc2cc(C(F)(F)F)cc(C(F)(F)F)c2)[C@H]1c1ccc(CO)cc1 -0.423, C=C(/C(=C/C[C@@H](OC(C)=O)c1cccc(OCCO)c1)c1cnc2ccccc2c1)C(C)C -0.614, O=C1C2C=CC(C(O)c3cccs3)N(Nc3ccc([N+](=O)[O-])cc3)C2C(=O)N1c1ccccc1 (stereo not drawn) 1.1, C[N+](C)(C)CCCC[C@@H]1NC(=O)[C@H]2C[C@@H](C(=O)NCCCCCNC(=O)CS)[C@@H](c3cccc(OCCO)c3)N2C1=O -1.09, COCCOC(=O)N1C(=O)[C@@]2(c3cc(C#CCC(C(=O)OC)C(=O)OC)ccc31)[C@H](c1ccc(O)cc1)N1[C@H](c3ccccc3)[C@H](c3ccccc3)OC(=O)[C@H]1[C@@H]2C(=O)Nc1nc2ccccc2s1 -0.344, COC(=O)[C@@]1(Cc2ccc(OC)cc2)[C@H]2c3cc(C(=O)N4CCCC4)n(Cc4c(CO)[nH]cc(C)c4=O)c3C[C@H]2CN1C(=O)c1ccccc1 0.835, O=C1C[C@]2(c3ccc([N+](=O)[O-])cc3)C(=O)N(C3CC3)c3cc(CO)ccc3[C@H]2N1C1CCCCC1 0.277, C=C(COC)/C(=C/C[C@@H](OC(C)=O)c1ccccc1OCCO)c1cnc2ccccc2c1 -1.47, COCCOC(=O)N1C(=O)[C@@]2(c3cc(C#CC4(O)CCCCCC4)ccc31)[C@H](c1ccc(O)cc1)N1[C@H](c3ccccc3)[C@H](c3ccccc3)OC(=O)[C@H]1[C@@H]2C(=O)N1CCCCCCC1 -0.552, C=CCOC(=O)[C@@H]1[C@H]2C(=O)O[C@H](c3ccccc3)[C@H](c3ccccc3)N2[C@H](c2ccc(OCCOC(=O)[C@H]3C[C@H]4C(=O)N[C@@H](CCCCN(C)C)C(=O)N4[C@H]3c3ccc(O)cc3)cc2)[C@@]12C(=O)Nc1ccc(I)cc12 -4.54, COC(=O)C[C@H]1O[C@@]2(C[C@@H]1[Si](C)(C)C)C(=O)N(C)c1ccccc12 -1.85, C=CCC(OC(C)=O)[C@@H]1[C@@H](N(Cc2cc3ccccc3o2)C(=O)c2cccc3ccccc23)c2cc(OCCCO)ccc2N1C(=O)c1ccc2ccccc2n1 (stereo partly drawn) -0.305, COC(=O)[C@@]1(Cc2ccc(OC)cc2)[C@H]2c3cc(C(=O)N4CCCC4)n(CCn4cc([N+](=O)[O-])nc4C)c3C[C@H]2CN1C(=O)c1ccccc1 1.22

Reference: PubChem BioAssay
